A short description of assay [1]: Nuclear factor erythroid 2-related factor 2/antioxidant responsive element (Nrf2/ARE) small molecule agonists: qHTS cell viability counter screen in human keratinocytes (AID 1919968; active means well fitted curve in the direction sought with a large enough effect in the repeat runs; an effect the other way counts as inactive or inconclusive; further: nearly all actives have a fitted effect of over 55% in size). In a few lines:
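KeratinoSens cells (HaCaT keratinocytes stably carrying an ARE-luciferase reporter) were seeded at 1,500 cells/well and rested 5 h at 37 C/5% CO2. They were then exposed to compounds in DMSO for 23 h. Viability was read by CellTiter-Fluor fluorescence after 1 h.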
On the technique in general: qHTS replaces the single test concentration by a dilution series.

Assay [2] is described as follows: Nuclear factor erythroid 2-related factor 2/antioxidant responsive element (Nrf2/ARE) small molecule agonists: luciferase reporter gene qHTS assay in human keratinocytes (AID 1919969). Further: nearly all actives have a fitted effect of over 35% in size. A general note: Reporter assays use an easily measured gene product as a stand-in for the process of interest.
Assay [3] has as its target Gonadotropin-releasing hormone receptor (Homo sapiens) (UniProt P30968). Put plainly: Human gonadotropin-releasing hormone receptor (GnRHR) small molecule agonists, calcium flux assay in GnRHR-HEK293 cells (AID 1920063). Further: nearly all actives have a fitted effect of over 35% in size. Further: potency means the concentration at half of the fitted maximal effect. The method in brief:
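HEK293 cells stably expressing human GnRHR were plated 18 h at 37 °C, loaded with calcium dye 1 h at 37 °C, then given compound in agonist mode; fluorescence (Ex/Em 480/540) read kinetically for 3 min at 1 s intervals.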
For orientation: A change in cytosolic calcium serves as a functional read-out for many receptors and channels.

Assay [4] addresses KiSS-1 receptor (Homo sapiens) (UniProt Q969F8). Description: Human kisspeptin (KISS1R) small molecule agonists, calcium flux assay in KISS1R-HEK293 cells (AID 1920064; active means well fitted curve in the direction sought with a large enough effect in the repeat runs; an effect the other way counts as inactive or inconclusive). In a few lines:
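HEK293 cells stably expressing human KISS1R were plated 18 h at 37 °C, loaded with calcium dye for 1 h at 37 °C, then given compound by pin tool. Fluorescence (Ex/Em 480/540) was read kinetically for 3 min.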

Assay [5] in a line: G protein-coupled receptor (GPCR) small molecule agonists, calcium flux assay: HEK293 wild type cell line counter screen (AID 1920065). In a few lines:
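Cells were plated and cultured 18 h at 37 C/5% CO2, then loaded with calcium dye for 1 h at 37 C. Compounds in DMSO were pin-transferred in agonist mode, and fluorescence (Ex/Em 480/540) was read kinetically for 3 min at 1 s intervals.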

Assay [6] can be described thus: p53 small molecule agonists, cell-based qHTS assay with human liver microsomes (AID 1963577).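 Further: p53 response element beta-lactamase reporter cells with liver microsomes plus NADPH.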 The method in brief: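 Metabolically competent format: test substances, human liver microsomes and NADPH (both 0.5 mg/mL final) incubated with p53RE-bla cells 16 h at 37 C. Beta-lactamase reporter signal then quantified by fluorescence.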
Assay [7] can be described thus: p53 small molecule agonists, cell-based qHTS assay with rat liver microsomes (AID 1963578). The method in brief:
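Each plate received p53RE-bla cells, then compound, then rat liver microsomes and NADPH (both 0.5 mg/mL final). Plates were held 16 h at 37 C, and beta-lactamase activity was detected with LiveBLAzer over 2 h.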

A short description of assay [8]: p53 small molecule agonists, cell-based qHTS assay with human liver microsomes: qHTS cell viability counter screen (AID 1963579). Further: nearly all actives have a fitted effect of over 45% in size. In a few lines: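 Tox21 library compounds, delivered from DMSO stocks, were tested on p53RE-bla cells together with 0.5 mg/mL human liver microsomes and 0.5 mg/mL NADPH (final) over 16 h at 37 C; CellTiter-Glo luminescence served as the cytotoxicity measure.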

Assay [9] can be described thus: p53 small molecule agonists, cell-based qHTS assay with rat liver microsomes: qHTS cell viability counter screen (AID 1963580). Further: nearly all actives have a fitted effect of over 45% in size. The method in brief:
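Intracellular ATP, by CellTiter-Glo luminescence, defines viability. HCT-116 p53RE-bla cells, 4,000 per well, were compound-treated in the presence of rat liver microsomes and NADPH for 16 h at 37 C.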

A short description of assay [10]: p53 small molecule agonists, cell-based qHTS assay: qHTS cell viability counter screen (AID 1963581). Further: nearly all actives have a fitted effect of over 45% in size. The method in brief:
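p53RE-bla HCT-116 cells were exposed to compounds for 16 h at 37 C; after the beta-lactamase FRET read in the same wells, CellTiter-Glo was added and luminescence (intracellular ATP) read after 30 min at room temperature.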

Assay [11] in a line: p53 small molecule agonists, cell-based qHTS assay (AID 1963582; active means well fitted activation curve with a large enough effect in the signal ratio in the repeat runs, not every such curve was filed as active; the % refers to the signal ratio). In a few lines:
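p53RE-bla beta-lactamase reporter cells rested 5 h at 37 C/5% CO2, then received compounds in DMSO by pin transfer and were incubated 16 h at 37 C. LiveBLAzer B/G FRET substrate was loaded for 2 h at room temperature before fluorescence reading.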

The target in assay [12] is 5-hydroxytryptamine receptor 2A (Homo sapiens) (UniProt P28223). Description: 5-hydroxytryptamine receptor 2A (HTR2A) small molecule agonists, cell-based qHTS assay (AID 1963587). Further: nearly all actives have a fitted effect of over 30% in size. Further: potency means the concentration at half of the fitted maximal effect. The method in brief:
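Kinetic calcium-flux fluorescence (2 min, 1 sec intervals) after compound addition in agonist mode. HTR2A-CHO cells were cultured 18 h, then dye-loaded 1 h at 37 C.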

In assay [13] the target is Muscarinic acetylcholine receptor M1 (Homo sapiens) (UniProt P11229). Description: Cholinergic receptor muscarinic 1 (CHRM1) small molecule antagonists, cell-based qHTS assay (AID 1963588). Further: nearly all actives have a fitted effect of over 40% in size. Further: potency means the concentration at half of the fitted maximal effect. The method in brief: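 CHRM1-CHO calcium-flux assay, antagonist mode. Cells were seeded 18 h, dye-loaded 1 h at 37 C and given compound for 5 min at RT, then acetylcholine was added at 50nM. FDSS fluorescence was read 3 min; 15 concentrations, three runs.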
Muscarinic acetylcholine receptor M1 (Homo sapiens), sequence (P11229 whole entry, looked up): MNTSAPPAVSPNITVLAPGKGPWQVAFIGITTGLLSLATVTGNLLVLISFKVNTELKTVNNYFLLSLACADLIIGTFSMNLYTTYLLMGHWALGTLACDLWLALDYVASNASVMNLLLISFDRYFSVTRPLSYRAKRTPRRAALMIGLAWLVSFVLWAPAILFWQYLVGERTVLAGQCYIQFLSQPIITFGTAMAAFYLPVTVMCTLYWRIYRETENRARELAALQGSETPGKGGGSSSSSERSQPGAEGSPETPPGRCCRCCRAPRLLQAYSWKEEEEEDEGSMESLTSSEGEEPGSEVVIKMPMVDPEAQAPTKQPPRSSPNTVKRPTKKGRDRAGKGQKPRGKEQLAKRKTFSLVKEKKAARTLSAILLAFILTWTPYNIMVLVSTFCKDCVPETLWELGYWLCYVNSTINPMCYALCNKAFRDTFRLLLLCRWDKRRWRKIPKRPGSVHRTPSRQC

Assay [14] shares this target. Description: Cholinergic receptor muscarinic 1 (CHRM1) small molecule agonists, cell-based qHTS assay (AID 1963589). Further: nearly all actives have a fitted effect of over 35% in size. In a few lines: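 CHO cells stably expressing human CHRM1, seeded 18 h at 37 C/5% CO2, dye-loaded 1 h at 37 C, then given compound in agonist mode; intracellular calcium fluorescence read kinetically at 1 s intervals. Fifteen concentrations, three independent runs.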

Assay [15] is described as follows: cAMP Responsive Elements (CRE) small molecule antagonists, cell-based qHTS assay (AID 1963591; active means well fitted inhibition curve with a large enough effect in the signal ratio in the repeat runs, not every such curve was filed as active; the % refers to the signal ratio). The method in brief:
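CRE-bla HEK293T cells were plated 18 h at 37 °C/5% CO2, pinned with compound in DMSO, then stimulated with NKH477 at 0.25 uM final for 3 h. LiveBLAzer B/G FRET substrate was added and plates incubated 2 h at room temperature.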

For assay [16], the target named is Beta-2 adrenergic receptor (Homo sapiens) (UniProt P07550). Description: Adrenergic beta2 receptor (ADRB2) small molecule antagonists, cell-based qHTS assay (AID 1963592). Further: series mostly up to about 92 µM; nearly all actives have a fitted effect of over 50% in size. The method in brief:
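Cells (CHO, stable ADRB2 overexpression) incubated 18-20hr at 37C; compounds added from DMSO; agonist mix (1nM isoproterenol, 100uM IBMX, 25uM Ro-20-1724) added; 0.5hr RT; d2-cAMP and anti-cAMP-cryptate added; 1hr RT; 665/615 nm read.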

For assay [17] the target is unchanged. Description: Adrenergic beta2 receptor (ADRB2) small molecule agonists, cell-based qHTS assay (AID 1963593).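 Further: CHO cells stably overexpressing human ADRB2.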 The method in brief: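 CHO cells stably over-expressing ADRB2 were plated overnight at 37C, then dosed with compounds plus a stimulation mix containing 100uM IBMX and 25uM Ro-20-1724 for 0.5hr at room temperature. cAMP was measured by HTRF competition, 1hr.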

For assay [18], the target named is D(2) dopamine receptor (Homo sapiens) (UniProt P14416). Description: Dopamine D2 receptor (DRD2) small molecule antagonists, cell-based qHTS assay (AID 1963595; active means well fitted inhibition curve with a large enough effect in the signal ratio in the repeat runs, with a control signal flat; the % refers to the signal ratio). In a few lines: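 Stable D2 receptor HEK293 line, 24 h after seeding. Compound preincubated 10 min, then quinpirole (12 nM) with forskolin analogue NKH477 (200 nM), 30 min, room temperature. Detection by time-resolved FRET of cAMP.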
D(2) dopamine receptor (Homo sapiens), sequence (P14416 whole entry, looked up): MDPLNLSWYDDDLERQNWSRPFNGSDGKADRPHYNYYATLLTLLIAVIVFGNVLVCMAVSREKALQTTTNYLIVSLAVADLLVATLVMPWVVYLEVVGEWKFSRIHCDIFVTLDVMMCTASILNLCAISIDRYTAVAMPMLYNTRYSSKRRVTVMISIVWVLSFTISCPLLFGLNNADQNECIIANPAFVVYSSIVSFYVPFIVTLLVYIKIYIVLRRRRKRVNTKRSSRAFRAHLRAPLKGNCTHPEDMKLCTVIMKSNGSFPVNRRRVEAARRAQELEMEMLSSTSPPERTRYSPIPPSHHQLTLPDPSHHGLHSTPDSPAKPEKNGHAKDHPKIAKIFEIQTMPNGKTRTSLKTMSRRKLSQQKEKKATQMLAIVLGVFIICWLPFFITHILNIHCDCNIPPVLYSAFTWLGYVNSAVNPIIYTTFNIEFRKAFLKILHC

The target is the same in assay [19]. Description: Dopamine D2 receptor (DRD2) small molecule agonists, cell-based qHTS assay (AID 1963594). Further: nearly all actives have a fitted effect of over 35% in size. The method in brief:
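cAMP accumulation in DRD2-HEK293 cells measured by HTRF after 1 h detection; compounds added 10 min before NKH477 (200nM […]) forskolin-analogue stimulation, 30 min at room temperature, with Ro20-1724 present at 0.1 mM final.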

Assay [20] in a line: cAMP Responsive Elements (CRE) small molecule agonists, cell-based qHTS assay (AID 1963590). In a few lines:
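CRE-bla HEK 293T cells in DMEM with 10% dialyzed FBS, NEAA, pyruvate and 25 mM HEPES were plated 18 h at 37 C/5% CO2, then exposed to compounds in DMSO for 3 h before LiveBLAzer B/G FRET substrate addition.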

From PubChem BioAssay (Tox21) come the findings set out here.

Inconclusive results are not listed. Calls of active or inactive are those of the source. Unless noted, the call rests on the fitted dose curve.

5-hydroxytryptamine receptor 2A (Homo sapiens), sequence (P28223 whole entry, looked up): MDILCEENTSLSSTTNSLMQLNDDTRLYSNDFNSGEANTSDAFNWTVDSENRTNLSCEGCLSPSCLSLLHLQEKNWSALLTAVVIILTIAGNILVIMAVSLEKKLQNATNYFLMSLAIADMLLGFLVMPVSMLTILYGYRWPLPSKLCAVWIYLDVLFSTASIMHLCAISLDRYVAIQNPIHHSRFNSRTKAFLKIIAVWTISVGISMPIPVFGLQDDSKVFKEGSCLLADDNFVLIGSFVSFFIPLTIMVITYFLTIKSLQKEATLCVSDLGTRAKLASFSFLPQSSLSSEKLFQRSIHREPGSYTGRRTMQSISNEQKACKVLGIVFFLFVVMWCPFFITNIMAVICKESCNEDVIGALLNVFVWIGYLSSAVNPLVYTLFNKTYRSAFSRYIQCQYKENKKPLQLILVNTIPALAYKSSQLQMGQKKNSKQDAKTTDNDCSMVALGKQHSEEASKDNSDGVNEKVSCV
Gonadotropin-releasing hormone receptor (Homo sapiens), sequence (P30968 whole entry, looked up): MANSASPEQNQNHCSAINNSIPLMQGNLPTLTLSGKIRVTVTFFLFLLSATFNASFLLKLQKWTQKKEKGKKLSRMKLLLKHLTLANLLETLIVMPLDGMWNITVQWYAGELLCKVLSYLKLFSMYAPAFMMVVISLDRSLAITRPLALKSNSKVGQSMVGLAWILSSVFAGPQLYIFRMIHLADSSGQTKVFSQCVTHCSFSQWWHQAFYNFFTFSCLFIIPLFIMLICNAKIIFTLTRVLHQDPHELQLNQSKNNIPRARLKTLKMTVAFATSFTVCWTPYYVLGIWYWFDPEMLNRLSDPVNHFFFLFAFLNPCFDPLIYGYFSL
KiSS-1 receptor (Homo sapiens), sequence (Q969F8 whole entry, looked up): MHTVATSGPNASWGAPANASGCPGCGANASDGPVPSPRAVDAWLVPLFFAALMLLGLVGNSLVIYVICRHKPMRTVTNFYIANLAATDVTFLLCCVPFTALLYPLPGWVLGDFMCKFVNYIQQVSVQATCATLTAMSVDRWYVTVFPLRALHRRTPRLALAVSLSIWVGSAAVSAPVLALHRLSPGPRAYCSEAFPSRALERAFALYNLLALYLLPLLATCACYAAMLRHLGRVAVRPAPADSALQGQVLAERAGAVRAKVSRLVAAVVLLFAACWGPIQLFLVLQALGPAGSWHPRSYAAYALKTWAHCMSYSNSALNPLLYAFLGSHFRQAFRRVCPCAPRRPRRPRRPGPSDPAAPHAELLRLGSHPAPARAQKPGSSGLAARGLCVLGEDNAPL
Beta-2 adrenergic receptor (Homo sapiens), sequence (P07550 whole entry, looked up): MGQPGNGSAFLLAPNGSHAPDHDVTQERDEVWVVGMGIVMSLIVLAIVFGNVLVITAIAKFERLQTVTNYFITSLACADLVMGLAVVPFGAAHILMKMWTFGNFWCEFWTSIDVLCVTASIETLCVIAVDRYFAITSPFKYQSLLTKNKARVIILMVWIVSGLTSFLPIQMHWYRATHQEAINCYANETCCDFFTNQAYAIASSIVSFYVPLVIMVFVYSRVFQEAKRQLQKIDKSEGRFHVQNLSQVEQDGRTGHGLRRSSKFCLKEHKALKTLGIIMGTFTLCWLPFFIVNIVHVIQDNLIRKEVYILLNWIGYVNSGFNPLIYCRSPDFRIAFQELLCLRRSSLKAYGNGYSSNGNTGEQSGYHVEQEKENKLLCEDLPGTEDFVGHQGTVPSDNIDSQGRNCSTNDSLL

On to `NS(=O)(=O)Cc1noc2ccccc12`, for which the Potency result in assay [1], in [2], in [3], in assay [6], in assay [7] and in assay [8] was “inactive” each time. Also, the Potency result in [9], in [10], in assay [11], in [12], in assay [13] and in [14] was “inactive” in each case. Moreover, the Potency result in assay [15], in assay [16], in assay [17] and in assay [18] was “inactive” throughout. In addition, the result in [4] and in assay [5] was inactive.

On to `CCN(CC)CCOCCOC(=O)C1(c2ccccc2)CCCC1`, for which the Potency entry in assay [1], in assay [2], in [3], in assay [6], in assay [7] and in assay [8] was “inactive” each time. Also, the Potency result in [9], in assay [10], in assay [11], in assay [12], in assay [14] and in assay [15] was “inactive” in each case. Besides, the Potency result in [16], in assay [17], in assay [19] and in assay [18] was “inactive” in each case. Further, the result in assay [4] and in assay [5] was inactive. Moreover, the Potency in assay [13] was 0.13 µM (active).

With `O=C(Oc1ccccc1)c1ccccc1C(=O)Oc1ccccc1`, the Potency result in [1], in assay [2], in assay [3], in [6], in assay [7] and in assay [8] was “inactive” each time. Further, the Potency entry in assay [9], in assay [10], in assay [11], in assay [12], in [13] and in [14] was “inactive” in each case. The Potency entry in assay [20], in assay [16], in assay [17], in [19] and in assay [18] was “inactive” each time. Further, the result in [4] and in [5] was inactive.

`COC(=O)N/N=C/c1c[n+]([O-])c2ccccc2[n+]1[O-]`: the Potency entry in assay [1], in assay [2], in assay [6], in assay [7], in [8] and in [9] was “inactive” each time. Besides, the Potency result in assay [10], in [11], in assay [13], in assay [20], in assay [15] and in assay [16] was “inactive” in each case. Also, the Potency result in assay [17], in assay [19] and in assay [18] was “inactive” throughout. Besides, the Potency is 19 µM (active) in assay [3] and 15.1 µM (active) in assay [12]. Also, the result in [4] and in assay [5] was inactive.

Consider `C=CCCCCCCCCC=O`, for which the Potency entry in assay [1], in assay [2], in [3], in assay [6], in assay [7] and in assay [8] was “inactive” throughout. The Potency entry in assay [9], in assay [10], in assay [11], in [12], in assay [13] and in [14] was “inactive” in each case. Moreover, the Potency result in assay [16], in assay [19] and in assay [18] was “inactive” throughout. Further, the outcome in [4] and in assay [5] was inactive.

Take `CCCCCCCCCCOC(C)=O`: the Potency entry in [1], in [2], in [3], in assay [6], in assay [7] and in assay [8] was “inactive” throughout. Further, the Potency result in assay [9], in assay [10], in [11], in assay [13], in assay [14] and in [15] was “inactive” each time. For the same molecule, the Potency entry in assay [16], in assay [17] and in assay [19] was “inactive” throughout. Also, the outcome in assay [4] and in [5] was inactive.

In the case of `O=c1c2ccccc2nnn1CCl`, the Potency entry in assay [1], in [2], in assay [3], in assay [6], in assay [7] and in [8] was “inactive” in each case. Moreover, the Potency result in assay [9], in assay [10], in assay [11], in assay [12], in assay [13] and in [14] was “inactive” in each case. Besides, the Potency entry in assay [20], in assay [17] and in assay [18] was “inactive” in each case. For the same molecule, the outcome in assay [4] and in [5] was inactive.

For the molecule `CC1=NS(=O)(=O)c2cc(Cl)ccc2N1`, the Potency result in assay [1], in assay [2], in assay [3], in [6], in [7] and in [8] was “inactive” in each case. Moreover, the Potency entry in [9], in assay [10], in assay [11], in assay [20], in [15] and in assay [16] was “inactive” throughout. Also, the Potency result in assay [17], in assay [19] and in assay [18] was “inactive” in each case. Besides, the result in [4] and in assay [5] was inactive.

As for `CCN1CC(CCN2CCOCC2)C(c2ccccc2)(c2ccccc2)C1=O` (stereo unspecified), the Potency entry in [1], in assay [2], in assay [3], in [6], in assay [7] and in assay [8] was “inactive” throughout. For the same molecule, the Potency entry in assay [9], in assay [10], in [11], in [20], in assay [15] and in assay [16] was “inactive” each time. In addition, the Potency result in [17], in [19] and in [18] was “inactive” each time. Further, the result in [4] and in [5] was inactive.

As to `CCOc1nc2cccc(C(=O)O)c2n1Cc1ccc(-c2ccccc2-c2nn[nH]n2)cc1`, the Potency entry in assay [1], in assay [2], in assay [3], in [6], in [7] and in assay [8] was “inactive” throughout. Also, the Potency result in assay [9], in assay [10], in assay [11], in [20], in assay [15] and in [16] was “inactive” each time. The Potency entry in [17] and in assay [19] was “inactive” each time. In addition, the outcome in [4] and in assay [5] was inactive.
